This excerpt belongs to a sample that is enriched for hits.
G9a inh = G9a (human) methyltransferase inhibition; hit rate 8.8% among 350,000; Q96KQ7; G9a H3K9 monomethylation, AlphaScreen, 2 h; Potency, µM (top dose mostly 102 µM), without a hit: top-dose activity, negative = inhibition, usual class: inhibitors; also: % is scaled to controls: 0 for no effect and ±100 for the full control effect; nearly all actives have a fitted effect of over 75% in size
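G9a (20 nM) was preincubated 15 min with compound, then reacted 2 h at room temperature with 500 nM biotin-H3K9 peptide and 20 µM SAM. Monomethyl-H3K9 detected by AlphaScreen using anti-H3K9me1 antibody.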
12-LOX inh = ALOX12 (human) lipoxygenase inhibition; purified 12hLO, xylenol orange hydroperoxide absorbance; Potency, µM (series often up to 108 µM), inactives show at the top dose activity change, negative = inhibition, hits mostly inhibitors; hit rate 1.1% among 580,000; also: % is scaled to controls: 0 for no effect and ±100 for the full control effect
Target sequence (P18054 whole entry, looked up): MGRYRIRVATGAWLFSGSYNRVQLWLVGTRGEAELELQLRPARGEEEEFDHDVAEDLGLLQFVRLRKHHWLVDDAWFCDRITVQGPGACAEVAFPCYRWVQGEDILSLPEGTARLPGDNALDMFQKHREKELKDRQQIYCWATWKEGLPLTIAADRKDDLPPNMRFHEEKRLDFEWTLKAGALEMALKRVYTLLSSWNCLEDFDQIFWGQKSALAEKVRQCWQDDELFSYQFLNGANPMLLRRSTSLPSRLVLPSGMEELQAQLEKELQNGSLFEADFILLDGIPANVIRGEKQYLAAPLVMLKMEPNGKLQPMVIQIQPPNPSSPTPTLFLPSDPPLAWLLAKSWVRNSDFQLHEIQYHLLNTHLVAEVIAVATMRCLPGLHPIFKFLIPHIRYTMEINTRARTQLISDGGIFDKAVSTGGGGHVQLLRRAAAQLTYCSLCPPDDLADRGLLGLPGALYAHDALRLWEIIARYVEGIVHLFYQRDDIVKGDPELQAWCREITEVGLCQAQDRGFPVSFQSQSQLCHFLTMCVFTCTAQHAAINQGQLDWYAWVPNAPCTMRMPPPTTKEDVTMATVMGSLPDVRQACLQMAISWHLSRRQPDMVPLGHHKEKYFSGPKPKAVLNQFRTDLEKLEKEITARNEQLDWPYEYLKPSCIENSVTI
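Purified human 12hLO at 150 nM in 25 mM Hepes, 0.01% Triton X-100, pH 7.0, preincubated 15 min at room temperature with compound. Reaction started with 40 uM arachidonic acid, 30 min at room temperature. Hydroperoxide measured by Fe-xylenol orange, 573/405 nm absorbance ratio.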
GRP78 ERSR act = inducers of ER stress response in human glioma cells; U87-MG GRP78 promoter luciferase reporter, 16 h; Potency, µM, without a hit: at the highest dose activation, usual class: activators; hit rate 0.02% among 420,000; AID 602332; also: series mostly up to about 76 µM; % of control where 0% means no effect; nearly all actives have a fitted effect of over 35% in size
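ERSR induction read as luciferase luminescence (Bright-Glo, 10 min at room temperature) in stably transfected human U87-MG glioma cells exposed to compounds for 16 h, using GRP78 as sensor.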
Sfp PPTase inh = inhibitors of Bacillus subtilis Sfp phosphopantetheinyl transferase. Potency, µM, for the others: largest response in the series, negative = inhibition, usual class: inhibitors. Q9F4F7. AID 1490. hit rate 3.5% among 310,000. Biochemical Sfp PPTase activity, qHTS;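 also: the enzyme is Sfp with the accession as filed and its product quenches rhodamine fluorescence; 0% = enzyme reaction without inhibitor and -100% = no enzyme wells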
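Buffer: 50 mM Hepes-Na pH 7.6, 10 mM MgCl2, 0.01% Nonidet P-40, 0.01% BSA. Enzyme 15 nM, pre-exposed to compound 15 min; substrates then added and fluorescence change tracked over 30 min.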
VDR inh = vitamin D3 receptor (human) inhibition | VDR-SRC2-3 peptide fluorescence polarization, 2 h | P11473 | AID 504847 | Potency, µM, for the others: max response, negative = inhibition, hits mostly inhibitors | hit rate 0.93% among 400,000; also: % is scaled to controls: 0 for no effect and ±100 for the full control effect
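Two reagent solutions held at 4 deg C in the dark were dispensed, compounds pinned at 23 nl, and the mixture incubated 2 h at room temperature. Read-out: fluorescence polarization of VDR–SRC2-3 peptide binding.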
The depositor's hits bear a star; [ ] = another dose, or the depositor's remark. Calls follow the shape of the dose curve; as a rule, active = well fitted curve in the direction sought with a large enough effect; inconclusive = small, poorly fitted or top-dose-only effect, or another doubt; inactive = no such curve, though single readings can be large; an effect the other way counts as inactive or inconclusive. Potency is read from the fitted curve at half-maximal effect.

For COc1cccc(C(=O)/C(C#N)=C\c2ccc(F)c(Br)c2)c1 the results were 12-LOX inh 18µM*.
`Cc1ccc(NC(=O)Cc2c[nH]c3ccccc23)cc1S(=O)(=O)N1CCCCCC1` gave G9a inh 25µM*, 12-LOX inh -7%, GRP78 ERSR act -3%, Sfp PPTase inh 3% and VDR inh -10%.
`COc1ccc(CNC(=O)CC(C)CC(=O)O)cc1` (centres undefined) gave 12-LOX inh 2%.
For COc1cc(OC)cc(-c2ncc3ccccn23)c1 the results were G9a inh 7.9µM*, 12-LOX inh 251%, GRP78 ERSR act -1%, Sfp PPTase inh -11% and VDR inh 3%.
For O=c1[nH]c(=O)n(Cc2ccccc2)c2c1C(C(F)(F)F)(C(F)(F)F)N=C(c1cccs1)N2 the results were 12-LOX inh -7%.
Screening O=C(CSc1nnc(NC2CCCCC2)s1)NN1C(=O)NC2(CCCCC2)C1=O returned G9a inh 45µM*, 12-LOX inh 22%, GRP78 ERSR act -6%, Sfp PPTase inh 8% and VDR inh -10%.
For CN(Cc1ccsc1)C(=O)/C=C/c1cccc2ccccc12 the results were 12-LOX inh 1%.
CCOc1ccccc1NC(=O)Cn1nc(-c2ccco2)ccc1=O was read as G9a inh -24%, 12-LOX inh -7%, GRP78 ERSR act -5%, Sfp PPTase inh -6% and VDR inh 1%.
For CN(C)c1ccc(/C=C(\NC(=O)c2ccccc2)C(=O)NCc2ccncc2)cc1 the results were G9a inh 28µM*, 12-LOX inh 2%, GRP78 ERSR act 0%, Sfp PPTase inh 5% and VDR inh -10%.
`Cc1ccc2nc(SCC(=O)NC3CC3)[nH]c2c1` gave G9a inh 20%, 12-LOX inh -6%, GRP78 ERSR act 5%, Sfp PPTase inh -3% and VDR inh 11%.
`NC(=O)CC[C@@H]1NC(=O)[C@H](CO)NC(=O)c2cc([N+](=O)[O-])cc(I)c2NCC[C@@H](C(N)=O)NC(=O)[C@H](Cc2ccc(O)cc2)NC1=O` gave G9a inh 7.9µM* and Sfp PPTase inh -21%.
For N#CCSc1nnc(-c2c[nH]c3ccccc23)n1C1CC1 the results were 12-LOX inh 0%.
Screening CCOC(=O)C(C)Sc1ccc2nnc(-c3ccc(F)cc3)n2n1 (centres undefined) returned G9a inh 7.9µM*, 12-LOX inh inconclusive, GRP78 ERSR act -3%, Sfp PPTase inh inconclusive and VDR inh -11%.
`N#Cc1ccc(C(=O)NCC(=O)N2CCCCCCNC(=O)CC2c2ccccc2)cc1` (centres undefined) gave 12-LOX inh 41%.
For Cc1oc2c(c1C(=O)O)C(=O)c1ccccc1C2=O the results were G9a inh 10µM*, 12-LOX inh -24%, GRP78 ERSR act 6%, Sfp PPTase inh inconclusive and VDR inh -20%.
Screening Cc1cccc(Cc2ccc3ncc(-c4cccc(C(N)=O)c4)n3n2)c1 returned 12-LOX inh -17%.
Screening N=c1c(S(=O)(=O)c2ccc(Cl)cc2)cc2c(=O)n3ccccc3nc2n1CCN1CCOCC1 returned G9a inh 20%[59 µM], 12-LOX inh -3%, GRP78 ERSR act -2%, Sfp PPTase inh 4% and VDR inh 3%.
Screening O=C(CN1C(=O)NC2(CCCCC2)C1=O)Nc1ccc(N2CCCCC2)cc1 returned 12-LOX inh -7%, GRP78 ERSR act 1% and VDR inh -3%.
Cc1cccc(NC(=O)c2cc3c(s2)CCC3)c1C was read as 12-LOX inh 29%.
For COc1ccc(NS(=O)(=O)c2cc(-c3n[nH]c(=O)c4c3CCCC4)ccc2C)c(OC)c1 the results were 12-LOX inh 9%.
CCn1c(COc2cc(C)cc(C)c2)nnc1SCC(=O)NC1CCCC1 was read as 12-LOX inh -7%.
CC(C)(C)n1nc2c(c1NC(=O)Cc1cccs1)CSC2 was read as G9a inh inconclusive and Sfp PPTase inh -5%.
